# Data published in PubChem BioAssay (EPA / NIEHS).
# Results filed as inconclusive are left out. A structure can be active in one record and inactive in another. Calls of active or inactive are those of the source. How the source made its calls, unless noted: active means hit-call score of the fitted dose curve at least 0.9, where 1 is the maximum; inactive means score below 0.9.
# Experiments:
# [1] = target: human CYP19A1, CYP19A1 (gene 1588) (UniProt P11511); assay: NVS_ADME_hCYP19A1: NovaScreen (NVS) CYP450-related Enzyme Activity (ADME) Assay for human CYP19A1 (AID 2283098; active means hit-call score of the fitted dose curve at least 0.9, where 1 is the maximum;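 on AC50: potency for inhibitors seen as loss of fluorescent enzyme signal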)
# In short: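 Fluorescence intensity read-out; activity taken as signal loss relative to acetonitrile vehicle. Extracted enzyme, specific substrate, no cells, 0.5 h exposure. Duplicate single-point screen at 10 uM, then concentration–response follow-up for actives.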
# [2] = target: human Vascular Endothelial Growth Factor Receptor 3 (VEGFR3), FLT4 (gene 2324) (UniProt P35916); assay: NVS_ENZ_hVEGFR3: NovaScreen (NVS) Enzymatic Assay for human Vascular Endothelial Growth Factor Receptor 3 (VEGFR3) (AID 2283229; active means hit-call score of the fitted dose curve at least 0.9, where 1 is the maximum)
# In short: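 Chemicals first run in duplicate at 25 uM, with actives re-tested in concentration series to a top of 50 uM. Recombinant VEGFR3 activity measured after 1 h via fluorescence with mobility-shift product separation; inhibition fitted relative to DMSO.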
# [3] = target: human Vascular Endothelial Growth Factor Receptor 1 (VEGFR1), FLT1 (gene 2321) (UniProt P17948); assay: NVS_ENZ_hVEGFR1: NovaScreen (NVS) Enzymatic Assay for human Vascular Endothelial Growth Factor Receptor 1 (VEGFR1) (AID 2283226; active means hit-call score of the fitted dose curve at least 0.9, where 1 is the maximum)
# In short: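 Kinase activity of recombinant human VEGFR1 was read by fluorescence after electrophoretic separation of product from substrate, 1 h post-dosing; initial duplicate single-point testing at 25 uM, followed by concentration-series follow-up, with DMSO as baseline.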
# [4] = CCTE_Shafer_MEA_acute_per_network_burst_spike_number_mean: CCTE's Neural Acute Assay for Average Number of Spikes in a Network Burst, Shafer Lab (AID 2284019);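 on AC50: curve fitted for loss of signal so actives reduce spikes per network burst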
# In short: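 Rat cortical cultures, DIV 13/15; spike threshold 8x rms noise, 300-5000 Hz band-pass, 12.5 kHz sampling; wells need >/= 10 active electrodes. Compound 0.03-40 uM, 40 min, 37 C; % change vs own baseline, DMSO negative control.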
# [5] = CCTE_Shafer_MEA_acute_per_network_burst_spike_number_std: CCTE's Neural Acute Assay for Standard Deviation of Number of Spikes in a Network Burst, Shafer Lab (AID 2284020);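 further: fitted for decrease in spike-number SD versus DMSO so actives lower it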
# In short: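 Rat cortical cultures, DIV 13/15, 37 C; 20-min stabilisation, 40-min baseline, compound 0.03-40 uM, 40-min re-record. Spikes detected at 8x rms noise (300-5000 Hz band-pass). Readout: % change from baseline in per-burst spike-number SD.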
# [6] = CCTE_Shafer_MEA_acute_per_network_burst_electrodes_number_mean: CCTE's Neural Acute Assay for Mean Number of Electrodes in a Network Burst, Shafer Lab (AID 2284021);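 further: curves fitted for decreases only so hits reduce electrodes per burst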
# In short: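 Primary rat cortical networks, mwMEA, 37 C. 20 min stabilization, 40 min baseline, compound 0.03-40 uM, 40 min re-record. Wells need >=10 active electrodes; percent change per well, negative fitting direction.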
# [7] = CCTE_Shafer_MEA_acute_network_burst_percentage: CCTE's Neural Acute Assay for Percentage of Network Bursts, Shafer Lab (AID 2284022);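 further: curves fitted for loss so actives lower network burst percentage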
# In short: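 Readout is the fraction of spikes falling in network bursts, expressed as per-well percent change from a 40-min pre-exposure baseline. Primary rat cortical neurons on MEA were exposed to 0.03-40 uM compound on DIV 13 or 15 and recorded for 40 min at 37 C.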
# [8] = CCTE_Shafer_MEA_acute_cross_correlation_area: CCTE's Neural Acute Assay for Area of Cross Correlation, Shafer Lab (AID 2284024);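 further: area under pooled inter-electrode spike cross-correlation near zero lag as percent change from own baseline; curves fitted for loss of cross-correlation area so actives lower synchrony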;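 on outcome: rat primary cortical neuron networks on 48-well MEA at DIV 13 or 15 with 40 min exposure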
# In short: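 Plates equilibrated 20 min at 37 C, then 40 min baseline was recorded, compound was added (0.03-40 uM), and a further 40 min was recorded. Wells needed ≥10 active electrodes (≥5 spikes/min) on exposure day.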
# [9] = CCTE_Shafer_MEA_acute_cross_correlation_HWHM: CCTE's Neural Acute Assay for Cross Correlation at Half Width at Half Maximum, Shafer Lab (AID 2284026);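 further: percent change per well from pre-dose baseline in spike cross-correlogram half width; hits are a decrease in cross-correlogram half width relative to DMSO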;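 on outcome: spontaneous network firing of rat primary cortical neurons on multiwell microelectrode arrays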
# In short: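 Rat cortical neuron cultures on microelectrode arrays were equilibrated 20 min at 37 C, recorded 40 min at baseline, then 40 min after compound addition (0.03-40 uM, ≥3 wells). Spikes were detected at 8x rms noise after 300-5000 Hz band-pass filtering.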
# [10] = CCTE_Shafer_MEA_acute_synchrony_index: CCTE's Neural Acute Assay for Synchrony, Shafer Lab (AID 2284027);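 further: network synchrony index of spontaneous spiking in primary rat cortical neurons on MEAs; fitted for loss of signal so actives lower synchrony relative to DMSO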
# In short: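 Acute exposure of rat primary cortical neurons (DIV 13 or 15) at 0.03-40 uM. Synchrony index, 40 min before vs after, as % change relative to DMSO control.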
# [11] = CCTE_Shafer_MEA_acute_LDH: CCTE's Lactate Dehydrogenase Assay for Cytotoxicity in the Neural Acute Assay, Shafer Lab (AID 2284086; active means hit-call score of the fitted dose curve at least 0.9, where 1 is the maximum;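 further: active means LDH release rises above DMSO vehicle level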)
# In short: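 Cytotoxicity readout: spectrophotometric LDH activity in supernatant of rat primary cortical neurons, post-plating day 13 or 15, sampled after 40 min compound exposure; signal gain relative to DMSO baseline.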
# [12] = read-out: Collagen I, COL1A1 (gene 1277); assay: BSK_hDFCGF_CollagenI: BioMAP Diversity Plus: hDFCGF Assay for Collagen I Biomarker Activity (AID 2284250); settings: primary human foreskin fibroblasts
# In short: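 Readout: Collagen I by ELISA after 24 h compound treatment of primary human foreskin fibroblasts. Endpoint analysed for increases relative to DMSO; total protein by SRB in parallel wells flagged cytotoxicity.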
# [13] = read-out: Interleukin-8 (IL8), CXCL8 (gene 3576); assay: BSK_KF3CT_IL8: BioMAP Diversity Plus: KF3CT Assay for Interleukin-8 (IL8) Biomarker Activity (AID 2284254); settings: primary human keratinocytes with fibroblasts
# In short: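 Chemicals were added to co-cultured human keratinocytes and foreskin fibroblasts, incubated 24 h, then IL-8 was quantified by ELISA. Cytotoxicity was tracked by sulforhodamine B total-protein staining in parallel cultures.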
# KRT18 (gene 3875) = assay: BSK_BE3C_Keratin818: BioMAP Diversity Plus: BE3C Assay for Keratin 818 Biomarker Activity (AID 2284282); settings: primary human bronchial epithelial cells
# In short: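 In this multiplexed primary-cell system, bronchial epithelial cells were dosed and harvested at 24 h. Keratin 8/18 was determined by ELISA and analysed for increases over DMSO controls.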
# [14] = target: Estrogen receptor (Homo sapiens) + Estrogen receptor beta (Homo sapiens) (UniProt P03372+Q92731); assay: OT_ER_ERaERb_0480: Odyssey Thera (OT) 8-hour HEK293T Protein-Complementation Assay for Estrogen Receptor-alpha/-beta Heterodimer (AID 2283352; active means hit-call score of the fitted dose curve at least 0.9, where 1 is the maximum)
# In short: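 Compound added to HEK293T cells carrying split-reporter-tagged ER-alpha and ER-beta LBDs, incubated 8 hours, then imaged by laser scanning cytometer. Signal rise in nucleus, or nucleus and cytoplasm, over vehicle was fitted in the positive direction.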
# [15] = target: chimpanzee Androgen Receptor (AR), AR (gene 747460) (UniProt O97775); assay: NVS_NR_cAR: NovaScreen (NVS) Nuclear Receptor Binding Assay for chimpanzee Androgen Receptor (AR) (AID 2283346; active means hit-call score of the fitted dose curve at least 0.9, where 1 is the maximum;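 further: radioligand displacement from AR measured by scintillation counting in a cell-free assay; a loss of bound radioligand signal versus DMSO counts as binding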)
# In short: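 Radioligand binding to chimpanzee AR expressed in Sf9/Sf21 cells, cell-free, measured 72 h after dosing by lysate-based scintillation counting. Loss of signal vs DMSO; initial duplicate screen at 25 uM, actives retested in concentration series.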
# [16] = CEETOX_H295R_11DCORT: CeeTox H295R High-throughput Steroidogenesis Assay for 11-Deoxycortisol (11DCORT) (AID 2283432); settings: actives raise or lower the signal;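 on AC50: human adrenal H295R cells prestimulated with 10 µM forskolin for 48 h; 11-deoxycortisol secreted into the medium measured by LC-MS/MS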
# In short: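 Steroidogenesis in human H295R cells: 48 h chemical exposure after forskolin priming, 11-deoxycortisol measured by LC-MS/MS.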
# [17] = CEETOX_H295R_CORTIC: CeeTox H295R High-throughput Steroidogenesis Assay for Corticosterone (CORTIC) (AID 2283437); settings: actives raise or lower the signal;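 further: corticosterone secreted into medium quantified by mass spectrometry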
# In short: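 48 h forskolin (10 uM) prestim, then 48 h chemical exposure, final DMSO 0.1%. Readout: corticosterone in medium by LC-MS/MS after MTBE extraction. Gain/loss fit vs DMSO; MTT viability in same wells.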
# [18] = CEETOX_H295R_CORTISOL: CeeTox H295R High-throughput Steroidogenesis Assay for Cortisol (AID 2283438); settings: actives raise or lower the signal;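 further: cortisol secreted into medium quantified by LC-MS/MS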
# In short: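 Steroidogenesis in H295R, per modified OECD 456: 48 h forskolin (10 uM), then 48 h exposure, 0.1% DMSO. Cortisol by extraction and tandem MS; viability by MTT (570/650 nm); cytotoxic chemicals diluted and re-tested.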
# [19] = CEETOX_H295R_DOC: CeeTox H295R High-throughput Steroidogenesis Assay for DOC (AID 2283439); settings: actives raise or lower the signal
# In short: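 H295R, fsk 10 uM ×48 h pre, cmpd ×48 h (0.1% DMSO). Media → MTBE extr. → LC-MS/MS, DOC. Bidirectional fit vs DMSO; MTT viability same wells, re-test diluted if <70%.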
# chimpanzee Androgen Receptor (AR), AR (gene 747460), sequence (O97775 whole entry, looked up): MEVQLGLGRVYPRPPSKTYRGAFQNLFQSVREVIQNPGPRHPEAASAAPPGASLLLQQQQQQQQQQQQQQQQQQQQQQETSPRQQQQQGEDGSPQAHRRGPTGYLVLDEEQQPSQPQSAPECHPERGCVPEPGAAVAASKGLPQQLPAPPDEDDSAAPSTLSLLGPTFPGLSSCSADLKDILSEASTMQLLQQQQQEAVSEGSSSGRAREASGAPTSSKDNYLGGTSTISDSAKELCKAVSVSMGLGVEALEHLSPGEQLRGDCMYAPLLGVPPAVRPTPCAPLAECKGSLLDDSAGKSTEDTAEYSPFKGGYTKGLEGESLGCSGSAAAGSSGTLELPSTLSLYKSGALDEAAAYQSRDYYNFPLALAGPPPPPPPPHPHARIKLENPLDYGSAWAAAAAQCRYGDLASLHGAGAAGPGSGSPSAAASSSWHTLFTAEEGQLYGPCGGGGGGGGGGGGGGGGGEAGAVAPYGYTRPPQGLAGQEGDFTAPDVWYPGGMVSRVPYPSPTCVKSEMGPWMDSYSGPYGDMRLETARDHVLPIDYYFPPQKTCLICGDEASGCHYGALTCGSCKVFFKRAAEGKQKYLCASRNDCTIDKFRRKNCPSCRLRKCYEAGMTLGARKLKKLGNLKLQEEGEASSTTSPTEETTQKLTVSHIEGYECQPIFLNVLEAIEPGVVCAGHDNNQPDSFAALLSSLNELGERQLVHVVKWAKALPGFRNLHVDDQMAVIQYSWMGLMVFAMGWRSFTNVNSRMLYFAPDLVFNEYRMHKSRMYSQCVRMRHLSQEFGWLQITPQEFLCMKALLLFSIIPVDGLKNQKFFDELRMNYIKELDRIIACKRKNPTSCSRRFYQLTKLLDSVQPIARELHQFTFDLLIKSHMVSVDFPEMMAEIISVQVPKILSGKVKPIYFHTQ
# Estrogen receptor (Homo sapiens) + Estrogen receptor beta (Homo sapiens), sequence (P03372 whole entry, looked up): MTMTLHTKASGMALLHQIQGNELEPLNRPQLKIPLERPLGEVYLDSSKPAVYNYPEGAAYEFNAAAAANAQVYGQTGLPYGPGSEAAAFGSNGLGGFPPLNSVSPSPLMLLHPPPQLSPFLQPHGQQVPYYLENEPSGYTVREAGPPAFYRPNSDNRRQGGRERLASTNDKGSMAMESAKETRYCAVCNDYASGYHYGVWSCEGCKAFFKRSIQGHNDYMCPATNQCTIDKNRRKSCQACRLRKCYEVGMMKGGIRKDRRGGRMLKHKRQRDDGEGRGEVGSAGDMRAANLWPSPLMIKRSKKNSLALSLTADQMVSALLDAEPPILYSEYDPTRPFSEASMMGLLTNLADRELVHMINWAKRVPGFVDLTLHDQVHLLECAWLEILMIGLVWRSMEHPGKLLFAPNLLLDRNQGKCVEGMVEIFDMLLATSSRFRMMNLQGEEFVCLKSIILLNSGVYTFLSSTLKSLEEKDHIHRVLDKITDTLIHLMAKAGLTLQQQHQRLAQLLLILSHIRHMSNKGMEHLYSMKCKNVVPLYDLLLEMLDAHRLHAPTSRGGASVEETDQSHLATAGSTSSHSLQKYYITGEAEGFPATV
# Estrogen receptor (Homo sapiens) + Estrogen receptor beta (Homo sapiens), sequence (Q92731 whole entry, looked up): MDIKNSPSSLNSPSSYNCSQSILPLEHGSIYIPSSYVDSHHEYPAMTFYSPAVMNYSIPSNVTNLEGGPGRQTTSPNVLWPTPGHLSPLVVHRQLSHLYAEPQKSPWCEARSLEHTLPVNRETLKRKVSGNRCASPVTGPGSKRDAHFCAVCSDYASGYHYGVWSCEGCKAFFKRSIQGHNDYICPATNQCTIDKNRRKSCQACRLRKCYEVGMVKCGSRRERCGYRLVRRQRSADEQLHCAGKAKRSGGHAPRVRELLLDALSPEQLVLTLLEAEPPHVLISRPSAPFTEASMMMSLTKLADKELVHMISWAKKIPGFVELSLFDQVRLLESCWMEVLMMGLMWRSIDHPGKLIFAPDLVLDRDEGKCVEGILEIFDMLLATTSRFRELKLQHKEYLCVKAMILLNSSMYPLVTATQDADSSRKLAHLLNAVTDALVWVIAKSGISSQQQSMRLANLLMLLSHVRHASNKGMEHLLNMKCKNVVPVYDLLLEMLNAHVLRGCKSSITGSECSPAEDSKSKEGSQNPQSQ
# human Vascular Endothelial Growth Factor Receptor 1 (VEGFR1), FLT1 (gene 2321), sequence (P17948 whole entry, looked up): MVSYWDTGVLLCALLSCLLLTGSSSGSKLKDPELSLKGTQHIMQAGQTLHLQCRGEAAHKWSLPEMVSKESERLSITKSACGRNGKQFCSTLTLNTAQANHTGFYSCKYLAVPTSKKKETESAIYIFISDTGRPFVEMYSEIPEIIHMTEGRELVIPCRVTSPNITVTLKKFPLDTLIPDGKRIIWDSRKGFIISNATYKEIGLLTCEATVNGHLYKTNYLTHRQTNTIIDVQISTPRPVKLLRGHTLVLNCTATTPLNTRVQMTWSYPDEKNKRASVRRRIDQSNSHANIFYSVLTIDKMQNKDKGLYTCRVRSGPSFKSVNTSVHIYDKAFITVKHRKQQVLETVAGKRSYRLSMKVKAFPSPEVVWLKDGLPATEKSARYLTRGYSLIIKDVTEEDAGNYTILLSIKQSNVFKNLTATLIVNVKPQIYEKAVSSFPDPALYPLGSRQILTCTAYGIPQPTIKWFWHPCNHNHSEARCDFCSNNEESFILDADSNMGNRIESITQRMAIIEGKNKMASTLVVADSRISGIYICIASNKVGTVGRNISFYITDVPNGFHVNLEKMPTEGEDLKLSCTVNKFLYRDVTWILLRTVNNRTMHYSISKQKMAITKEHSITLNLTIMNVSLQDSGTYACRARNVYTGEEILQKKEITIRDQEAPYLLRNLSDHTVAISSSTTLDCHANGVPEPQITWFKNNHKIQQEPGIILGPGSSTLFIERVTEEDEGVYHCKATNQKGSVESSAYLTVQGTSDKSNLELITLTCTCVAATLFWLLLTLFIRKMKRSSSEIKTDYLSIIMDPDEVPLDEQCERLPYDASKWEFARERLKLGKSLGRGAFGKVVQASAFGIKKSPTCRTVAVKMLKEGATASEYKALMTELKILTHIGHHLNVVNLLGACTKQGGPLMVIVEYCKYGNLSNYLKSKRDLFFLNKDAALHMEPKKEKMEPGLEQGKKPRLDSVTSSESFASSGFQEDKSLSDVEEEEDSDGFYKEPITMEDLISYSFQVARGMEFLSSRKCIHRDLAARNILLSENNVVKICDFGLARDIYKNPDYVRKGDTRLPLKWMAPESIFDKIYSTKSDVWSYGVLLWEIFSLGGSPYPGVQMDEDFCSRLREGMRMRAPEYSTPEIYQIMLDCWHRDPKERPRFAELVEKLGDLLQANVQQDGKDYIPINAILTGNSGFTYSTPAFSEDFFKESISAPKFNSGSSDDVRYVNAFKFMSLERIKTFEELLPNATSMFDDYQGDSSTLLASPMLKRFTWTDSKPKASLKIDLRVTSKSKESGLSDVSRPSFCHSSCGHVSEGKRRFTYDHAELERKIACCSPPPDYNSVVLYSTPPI
# human Vascular Endothelial Growth Factor Receptor 3 (VEGFR3), FLT4 (gene 2324), sequence (P35916 whole entry, looked up): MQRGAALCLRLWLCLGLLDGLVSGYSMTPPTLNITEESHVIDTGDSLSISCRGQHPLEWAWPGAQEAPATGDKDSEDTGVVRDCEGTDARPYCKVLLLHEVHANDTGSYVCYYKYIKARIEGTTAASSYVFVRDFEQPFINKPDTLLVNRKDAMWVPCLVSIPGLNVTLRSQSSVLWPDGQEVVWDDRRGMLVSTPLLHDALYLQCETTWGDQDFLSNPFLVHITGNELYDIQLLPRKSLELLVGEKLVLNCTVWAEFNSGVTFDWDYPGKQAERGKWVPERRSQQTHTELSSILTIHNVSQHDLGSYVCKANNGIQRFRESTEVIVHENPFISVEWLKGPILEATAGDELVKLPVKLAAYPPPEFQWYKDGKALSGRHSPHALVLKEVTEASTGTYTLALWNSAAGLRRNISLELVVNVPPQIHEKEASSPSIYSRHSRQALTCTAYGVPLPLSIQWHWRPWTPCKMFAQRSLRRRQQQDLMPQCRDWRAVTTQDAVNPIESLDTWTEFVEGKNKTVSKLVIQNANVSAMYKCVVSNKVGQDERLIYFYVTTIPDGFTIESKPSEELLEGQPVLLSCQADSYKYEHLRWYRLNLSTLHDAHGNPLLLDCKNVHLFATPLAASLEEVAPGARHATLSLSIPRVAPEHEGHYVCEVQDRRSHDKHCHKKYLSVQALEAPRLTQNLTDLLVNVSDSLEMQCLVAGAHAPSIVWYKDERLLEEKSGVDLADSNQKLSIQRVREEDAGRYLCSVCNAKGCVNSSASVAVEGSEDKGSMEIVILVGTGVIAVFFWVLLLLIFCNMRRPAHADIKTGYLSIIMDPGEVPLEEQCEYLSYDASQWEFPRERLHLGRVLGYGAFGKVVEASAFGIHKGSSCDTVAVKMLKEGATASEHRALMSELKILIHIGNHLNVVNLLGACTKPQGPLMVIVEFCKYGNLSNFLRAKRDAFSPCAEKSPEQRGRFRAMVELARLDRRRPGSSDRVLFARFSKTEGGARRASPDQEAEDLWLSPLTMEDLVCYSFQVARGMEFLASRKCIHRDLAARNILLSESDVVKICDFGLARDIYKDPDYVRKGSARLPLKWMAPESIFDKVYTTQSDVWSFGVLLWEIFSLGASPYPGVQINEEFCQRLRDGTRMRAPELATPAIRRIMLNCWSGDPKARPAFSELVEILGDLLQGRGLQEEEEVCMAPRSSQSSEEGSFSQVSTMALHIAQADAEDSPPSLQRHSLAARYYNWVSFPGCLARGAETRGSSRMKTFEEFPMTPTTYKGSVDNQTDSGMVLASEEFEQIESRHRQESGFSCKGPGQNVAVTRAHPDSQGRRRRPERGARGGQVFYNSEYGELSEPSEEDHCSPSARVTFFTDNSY
smiles,measurement,setting,value
CCC(=O)c1ccc(Cl)cc1,outcome,[1],inactive
CC(Cc1ccc(C(C)(C)C)cc1)CN1C[C@@H](C)O[C@@H](C)C1 (some centres not stated),outcome,[2],inactive
BrCBr,outcome,[3],inactive
O=[N+]([O-])c1ccc(Cl)cc1,outcome,[2],inactive
COc1ccc(CO)cc1,AC50,[4],25.4 µM (active)
same,outcome,[5],inactive
same,outcome,[6],inactive
same,outcome,[7],inactive
same,outcome,[8],inactive
same,outcome,[9],inactive
same,AC50,[10],3.81 µM (active)
same,outcome,[11],inactive
same,outcome,[12],inactive
same,outcome,[13],inactive
same,outcome,KRT18 (gene 3875),inactive
c1ccc2c(c1)CCCC2,outcome,[14],inactive
Oc1ccc(C2(c3ccc(O)cc3)c3ccccc3-c3ccccc32)cc1,outcome,[4],inactive
same,AC50,[5],23.1 µM (active)
same,outcome,[6],inactive
same,AC50,[7],26.4 µM (active)
same,AC50,[8],0.0252 µM (active)
same,AC50,[9],28.1 µM (active)
same,AC50,[10],25.4 µM (active)
same,outcome,[11],inactive
same,AC50,[12],0.151 µM (active)
same,outcome,[12],inactive
same,AC50,[13],8.38 µM (active)
same,outcome,[13],inactive
same,AC50,KRT18 (gene 3875),0.15 µM (active)
same,outcome,KRT18 (gene 3875),inactive
Nc1ccc(Cl)c(Cl)c1,AC50,[15],25 µM (active)
Cc1cc(C)c(C2=C(OC(=O)CC(C)(C)C)C3(CCCC3)OC2=O)c(C)c1,outcome,[14],inactive
same,AC50,[16],72.4 µM (active)
same,outcome,[17],inactive
same,AC50,[18],69.2 µM (active)
same,outcome,[19],inactive
CC(C)(C)C(O)C(Oc1ccc(-c2ccccc2)cc1)n1cncn1 (configuration not stated),AC50,[16],0.0464 µM (active)
same,outcome,[17],inactive
same,outcome,[18],inactive
same,outcome,[19],inactive
CC(=O)c1cc2c(cc1C)C(C)(C)C(C)CC2(C)C (configuration not stated),outcome,[15],inactive
O=c1c2ccccc2c(=O)c2c1cc(Cl)c1[nH]c3c([nH]c12)c(Cl)cc1c(=O)c2ccccc2c(=O)c13,AC50,[3],0.732 µM (active)
same,outcome,[4],inactive
same,outcome,[5],inactive
same,outcome,[6],inactive
same,outcome,[7],inactive
same,outcome,[8],inactive
same,outcome,[9],inactive
same,outcome,[10],inactive
same,outcome,[11],inactive
C=CC(=O)OCCO,outcome,[16],inactive
same,outcome,[17],inactive
same,outcome,[18],inactive
same,outcome,[19],inactive
CC[N+](=O)[O-],outcome,[15],inactive
CCOP(=O)(OCC)Oc1ccc([N+](=O)[O-])cc1,AC50,[1],6.54 µM (active)
c1ccc(P(c2ccccc2)c2ccccc2)cc1,AC50,[14],28.5 µM (active)
